Source: PubChem BioAssay AID743449 (Broad Institute, 2014)
About 90 (0.9%) of roughly 9,900 compounds were called active. Inconclusive results (about 2%) are left out. The full list was thinned out, with actives kept by preference. Values without a mark were called inactive.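 The calls were made as follows: active = mean normalized replicate activity at least 50 and at least half of replicates each reaching 50; inconclusive = only one of the two criteria met; inactive = neither criterion met.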

Test: reduction of CTGF mRNA in DLD1 cells – DLD1 colon cancer cells, RT-qPCR, single point, primary screen (AID 743449);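 also: 0% = neutral control wells and 100% = dasatinib control wells; higher means stronger suppression of CTGF expression like dasatinib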
Conditions: 24 h, at 12.5 µM, stronger effect = higher value

In order of falling inhibition:
1. C/C=C/c1ccc([C@@H]2[C@@H](C#N)N(c3nc(CC)cs3)[C@@H]2CO)cc1  44.5%
2. CO[C@@H](CN(C)S(=O)(=O)c1ccc(C)cc1)[C@@H](C)CN([C@@H](C)CO)S(=O)(=O)c1cccc(Cl)c1  38.7%
3. CN1C(=O)c2cc(NC(=O)c3cccc(F)c3)ccc2OC[C@@H]2O[C@@H](CC(=O)NCc3ccccc3Cl)CC[C@@H]21  36%
4. C[C@H]1CN([C@@H](C)CO)C(=O)Cc2cc(NC(=O)C3CCCCC3)ccc2O[C@H]1CN(C)Cc1ccc(Cl)c(Cl)c1  35.6%
5. CO[C@H](CN(C)S(=O)(=O)c1ccc(C)cc1)[C@@H](C)CN([C@H](C)CO)S(=O)(=O)c1cccc(Cl)c1  32.6%
6. Cc1ccc(S(=O)(=O)N[C@@H]2C=C[C@@H](CC(=O)NCc3ccc(Cl)c(Cl)c3)O[C@H]2CO)cc1  31%
7. CN1CCN(C(=O)C[C@H]2CC[C@@H]3[C@@H](COc4ccc(NC(=O)C5CCOCC5)cc4C(=O)N3C)O2)CC1  27.7%
8. O=C(C[C@H]1CC[C@@H](NC(=O)c2cccnc2)[C@@H](CO)O1)NCc1ccc(Cl)c(Cl)c1  26.4%
9. O=C(C[C@H]1C[C@@H]2c3cc(NC(=O)C4CCOCC4)ccc3O[C@@H]2[C@@H](CO)O1)NCCN1CCCCC1  23.7%
10. NCC[C@H]1CC[C@H](NC(=O)NC2CCCCC2)[C@@H](CO)O1  23.6%
11. C/C=C/c1ccc([C@H]2[C@@H](CO)N(C(=O)Nc3ccccc3F)[C@H]2C#N)cc1  23.1%
12. CO[C@H](CN(C)S(=O)(=O)c1ccc(C)cc1)[C@H](C)CN([C@H](C)CO)S(=O)(=O)c1cccc(Cl)c1  16.6%
13. COC(=O)C[C@H]1CC[C@@H](N)[C@@H](CO)O1  15.9%
14. CCS(=O)(=O)Nc1ccc2c(c1)C(=O)N(C)[C@H]1CC[C@@H](CC(=O)N3CCN(C)CC3)O[C@H]1CO2  15.7%
15. CO[C@@H](CN(C)Cc1cc(F)ccc1F)[C@@H](C)CN([C@H](C)CO)S(=O)(=O)c1ccc(C)cc1  14.9%
16. COc1ccc(CN(C)C[C@@H]2Oc3ccc(NC(=O)Nc4ccc5c(c4)OCO5)cc3CC(=O)N([C@@H](C)CO)C[C@H]2C)cc1  13.9%
17. COc1ccc2c3c(n(C)c2c1)[C@@H](CO)N(CC1CC1)CC31CN(S(=O)(=O)c2cn(C)cn2)C1  10%
18. CN1c2ccc(Br)cc2[C@@H]2[C@@H](CCN2S(=O)(=O)c2ccccc2F)[C@@H]1CO  9.29%
19. COc1ccccc1NC(=O)N[C@H]1CC[C@H](CCNS(=O)(=O)c2ccc(Cl)cc2)O[C@@H]1CO  8.99%
20. COc1ccc2c3c(n(C)c2c1)[C@@H](CO)N(C(=O)Nc1ccc(F)cc1)CC31CCN(C(=O)c2ccc3c(c2)OCO3)CC1  8.8%
21. C[C@@H]1CCCCO[C@H](CN(C)Cc2ccncc2)[C@H](C)CN([C@H](C)CO)C(=O)c2cc(NC(=O)Cc3ccccc3)ccc2O1  7.17%
22. CO[C@H](CN(C)S(=O)(=O)c1ccc(C)cc1)[C@@H](C)CN([C@@H](C)CO)S(=O)(=O)c1cccc(Cl)c1  6.82%
23. CCCN1C[C@H](C)[C@H](OC)CN(C)C(=O)c2cc(NC(=O)Nc3cccc(F)c3)ccc2OC[C@@H]1C  6.58%
24. NCC[C@@H]1CC[C@@H](NC(=O)NC2CCCCC2)[C@@H](CO)O1  5.69%
25. C/C=C/c1cccc(-c2nc(C(=O)N3CCCCC3)cc3c2[C@H](CCO)N(C(=O)NC(C)C)C3)c1  1.73%
26. CO[C@H](CN(C)S(=O)(=O)c1ccc(C)cc1)[C@H](C)CN([C@@H](C)CO)S(=O)(=O)c1cccc(Cl)c1  1.44%
27. CCS(=O)(=O)Nc1ccc2c(c1)C(=O)N(C)[C@@H]1CC[C@H](CC(=O)N3CCN(C)CC3)O[C@H]1CO2  0.381%
28. CN1C(=O)c2cc(NS(=O)(=O)c3ccccc3F)ccc2OC[C@H]2O[C@H](CC(=O)NC3Cc4ccccc4C3)CC[C@H]21  -1.53%
29. COc1cccc(-c2ccc([C@H]3[C@@H](CO)N(C(=O)Cc4ccncc4)[C@H]3C#N)cc2)c1  -2.53%
30. CN1C(=O)c2cc(NC(=O)Nc3ccccc3Cl)ccc2OC[C@@H]2O[C@@H](CC(=O)O)CC[C@H]21  -2.71%
31. Cc1ccc(S(=O)(=O)N[C@H]2C=C[C@H](CC(=O)NCc3ccc(Cl)c(Cl)c3)O[C@@H]2CO)cc1  -5.24%
32. CNC[C@H]1OCc2ccccc2-c2ccccc2C(=O)N([C@H](C)CO)C[C@H]1C  -6.87%
33. C[C@@H]1CN([C@H](C)CO)C(=O)Cc2cc(NC(=O)C3CCCCC3)ccc2O[C@H]1CN(C)Cc1ccc(Cl)c(Cl)c1  -7.16%
34. CN1C(=O)c2cc(NS(=O)(=O)c3ccccc3F)ccc2OC[C@@H]2O[C@H](CC(=O)NC3Cc4ccccc4C3)CC[C@@H]21  -9.49%
35. C/C=C/c1cccc(-c2nc(C(=O)N3CCCCC3)cc3c2[C@@H](CCO)N(C(=O)NC(C)C)C3)c1  -19.7%
36. Cn1cnc(S(=O)(=O)N[C@@H]2CC[C@H](CC(=O)NCC3CCCCC3)O[C@H]2CO)c1  -20.2%
37. CC(=O)N1C[C@@H]2N[C@H](C1)C2c1ccc(-c2ccccc2)cc1 (stereo not given in full)  -22.3%
38. COc1ccc(NC(=O)N[C@H]2CC[C@H](CCNC(=O)CN3CCOCC3)O[C@H]2CO)cc1  -23.1%
39. COCC#Cc1ccc([C@@H]2[C@@H](CO)N3CCCCN(C(=O)NC4CCCC4)C[C@@H]23)cc1  -25.3%
40. C/C=C/c1ccc([C@@H]2[C@H](CO)N(CC3CCCC3)C23CN(S(=O)(=O)CC)C3)cc1  -25.3%
41. C/C=C/c1ccc([C@@H]2[C@@H](CO)N(CC3CCCC3)C23CN(S(=O)(=O)CC)C3)cc1  -26.7%
42. O=C(NCc1cccc(F)c1)[C@H]1[C@H](CO)[C@H]2Cn3c(ccc(-c4ccncc4)c3=O)[C@@H]1N2CC1CC1  -29.8%
43. OC[C@@H]1[C@H](c2ccc(C#Cc3ccccc3F)cc2)[C@@H]2CN(CC3CCOCC3)CCCCN12  -33.6%
44. COc1cccc(-c2ccc([C@H]3[C@H](C#N)N(C(=O)Cc4ccncc4)[C@H]3CO)cc2)c1  -33.7%
45. CO[C@H]1CC[C@@H]2CCOc3ccc(C#N)cc3C(=O)N(C)C[C@@H](c3ccccc3)CC(=O)N(C)C[C@@H]1O2  -39.9%
46. CO[C@@H]1CC[C@@H]2CCOc3ccc(C#N)cc3C(=O)N(C)[C@H](C)C(=O)N(C)C[C@H]1O2  -48.9%
47. CN1CCN(C(=O)C[C@H]2CC[C@H]3[C@@H](COc4ccc(NC(=O)C5CCOCC5)cc4C(=O)N3C)O2)CC1  -56%
48. COc1ccc(CN(C)C[C@H]2Oc3ccc(NC(=O)Nc4ccc5c(c4)OCO5)cc3CC(=O)N([C@@H](C)CO)C[C@@H]2C)cc1  -64.7%
49. CN1C(=O)c2cc(NC(=O)Cc3cccs3)ccc2OC[C@H]2O[C@H](CC(=O)NCCc3ccncc3)CC[C@@H]21  -70.9%
50. CCCNC[C@@H]1[C@@H](c2ccc(C3=CCCCC3)cc2)[C@@H](CO)N1C(=O)C1CCC1  -79.5%
51. CN1C(=O)c2cc(NC(=O)Cc3cccs3)ccc2OC[C@H]2O[C@@H](CC(=O)NCCc3ccncc3)CC[C@@H]21  -83.9%

In the case of `NCC[C@H]1CC[C@@H](NC(=O)NC2CCCCC2)[C@H](CO)O1`, the inhibition is reported as 53% (active).
For `Cc1ccc(S(=O)(=O)N[C@H]2C=C[C@H](CC(=O)NCc3ccc(Cl)c(Cl)c3)O[C@H]2CO)cc1`, the inhibition was 52.5% (active).
With `COc1cccc(-c2ccc([C@@H]3[C@@H](C#N)N(C(=O)Cc4ccncc4)[C@@H]3CO)cc2)c1` the inhibition was 50.4% (active).
With `COc1ccc(CN(C)C[C@H]2Oc3ccc(NC(=O)Nc4ccc5c(c4)OCO5)cc3CC(=O)N([C@@H](C)CO)C[C@H]2C)cc1` the inhibition was 57.9% (active).
In the case of `C[C@@H]1CN([C@@H](C)CO)C(=O)Cc2cc(NC(=O)C3CCCCC3)ccc2O[C@@H]1CN(C)Cc1ccc(Cl)c(Cl)c1`, the inhibition is reported as 50.3% (active).
With `CCS(=O)(=O)Nc1ccc2c(c1)C(=O)N(C)[C@H]1CC[C@H](CC(=O)N3CCN(C)CC3)O[C@H]1CO2` the inhibition was 51.4% (active).
With `CN1CCN(C(=O)C[C@@H]2CC[C@H]3[C@@H](COc4ccc(NC(=O)C5CCOCC5)cc4C(=O)N3C)O2)CC1` the inhibition was 51.1% (active).
For `CN1C(=O)c2cc(NC(=O)Cc3cccs3)ccc2OC[C@@H]2O[C@@H](CC(=O)NCCc3ccncc3)CC[C@H]21`, the inhibition was 60.1% (active).
For `CN1C(=O)c2cc(NS(=O)(=O)c3ccccc3F)ccc2OC[C@@H]2O[C@@H](CC(=O)NC3Cc4ccccc4C3)CC[C@@H]21`, the inhibition was 108% (active).
For `CO[C@@H](CN(C)S(=O)(=O)c1ccc(C)cc1)[C@@H](C)CN([C@H](C)CO)S(=O)(=O)c1cccc(Cl)c1`, the inhibition was 74.7% (active).
With `CO[C@@H](CN(C)S(=O)(=O)c1ccc(C)cc1)[C@H](C)CN([C@H](C)CO)S(=O)(=O)c1cccc(Cl)c1` the inhibition was 93.3% (active).
With `CO[C@@H](CN(C)S(=O)(=O)c1ccc(C)cc1)[C@H](C)CN([C@@H](C)CO)S(=O)(=O)c1cccc(Cl)c1` the inhibition was 78.9% (active).
In the case of `O=S(=O)(Cc1ccccc1)N1CC2(C1)[C@H](c1ccccc1)[C@H](CO)N2CC1CCCC1`, the inhibition is reported as 63.5% (active).
With `C/C=C/c1cccc(-c2nc(C(=O)Nc3nccs3)cc3c2[C@@H](CCO)N(C(=O)NC(C)C)C3)c1` the inhibition was 59.6% (active).
